This is a sample that favours compounds with a hit; in the whole collection about 2.8% have one here.
ATXN2 expr inh: ATXN2 expression inhibition | 360,000 compounds, 0.72% hits | Potency, µM (doses to about 57 µM), for the others: top-dose activity change, negative = inhibition, actives largely listed as inhibitors | HEK-293 ATXN2-luciferase reporter, luminescence, 24 h; note: % is set by controls: 0 for no effect and ±100 for the full control effect; nearly all actives have a fitted effect of over 55% in size
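qHTS (up to 57 uM final) was run with 24 h compound exposure of reporter cells at 37 °C. Each well was multiplexed: SteadyGlo luminescence measured ATXN2-luciferase expression after a fluorogenic Gly-Phe-AFC viability readout (25 uM final).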
HepG2 tox: counter-screen for TGF-b inhibitors: cytotoxicity in HepG2 cells; HepG2 CAGA-GFP viability, ATP luminescence, 18 h; Potency, µM (titrated, usually from 46.1 µM), for inactives: at the highest dose activity change, negative = cytotoxicity, most hits filed as cytotoxic; 410,000 compounds, 0.76% hits
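HepG2 CAGA-GFP cells (1000/well, DMEM with 1% FBS) received compound, then TGF-beta at 500 pg/mL final, and were incubated 18 hours at 37 degrees C. Viability was read by CellTiter-Glo luminescence. Media-only wells were set as complete cell-killing and DMSO as no toxicity.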
TGFb inhibitor: blocks TGF-b signaling; HepG2 CAGA-GFP TGF-b/SMAD3 reporter, GFP fluorescence, 18 h; TGF-beta stimulated, 500 pg/mL final; Potency, µM (top dose mostly 46.1 µM), without a hit: top-dose activity, negative = inhibition, actives largely listed as inhibitors; 410,000 compounds, 1.2% hits; note: % is set by controls: 0 for no effect and ±100 for the full control effect; nearly all actives have a fitted effect of over 65% in size
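HEPG2 CAGA-GFP cells (1000/well, DMEM with 1% FBS) were pre-incubated 2 h at 37 degrees C, given compound by pin tool, then stimulated with TGF-beta at 500 pg/mL final for 18 h before per-cell GFP fluorescence imaging.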
HttQ103 aggreg: reduces HttQ103-GFP aggregates in PC12 cells; Potency, µM (highest dose often 46.1 µM), without a hit: at the highest dose activity change, negative = inhibition, usual class: inhibitors; AID 1688; PC12 HttQ103-GFP aggregates, Acumen cytometry, 40 h; 220,000 compounds, 1.1% hits; note: % is set by controls: 0 for no effect and ±100 for the full control effect; nearly all actives have a fitted effect of over 60% in size
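Huntingtin Q103 exon 1–GFP aggregates in induced PC12 cells (100 nM tebufenozide) were quantified by cytometry from lysates, with compounds dosed in titration.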
HTT ATP protect: cytoprotection in Huntington HTT-Q103 PC12 cell model. PC12 HTT-Q103 induced, cytoprotection, ATP luminescence, 40 h. Potency, µM (highest dose often 56.4 µM), without a hit: cytoprotection (ATP increase), hits mostly activators. 230,000 compounds, 0.14% hits. AID 1471; note: % of control where 0% means no effect; nearly all actives have a fitted effect of over 45% in size
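ATP quantification (ATPlite) reports survival of PC12 cells in which tebufenozide, 100 nM final, switches on Htt exon 1 with 103 glutamines linked to GFP; compounds are titrated.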
S2 tox: cell viability loss in ATXN counter-screen; S2 cells (HEK-293 line with an ATXN2-luciferase reporter) viability, CellTiter-Fluor protease fluorescence, 24 h; Potency, µM (top dose mostly 56.7 µM), usual class: cytotoxic; 400,000 compounds, 0.49% hits; note: nearly all actives have a fitted effect of over 40% in size
The depositor's hits bear a star; i = inactive; ? = inconclusive; · = not tested or not shown; [ ] = dose if it differs, or a comment. Calls come from the whole dose curve; as a rule, active = well fitted curve in the direction sought with a large enough effect; inconclusive = small, poorly fitted or top-dose-only effect, or another doubt; inactive = no such curve, though single readings can be large; an effect the other way counts as inactive or inconclusive. Potency is the fitted concentration of half-maximal effect.

SMILES	ATXN2 expr inh	HepG2 tox	TGFb inhibitor	HttQ103 aggreg	HTT ATP protect	S2 tox
CC(=O)Nc1ccc(/C=C/c2ccnc3ccccc23)cc1[N+](=O)[O-]	·	-19%	13%	·	·	·
CNS(=O)(=O)c1cccc(C(=O)OCC(=O)c2ccc3c(c2)OCCO3)c1	18µM*	-1%	-5%	·	·	i
Cc1ccc(C(=O)Nc2ccc(Br)cc2)cc1S(=O)(=O)NCc1ccccc1	?	-54%	16µM*	·	·	?
COc1cc(/C=C/c2cccc[n+]2C)ccc1OCC(=O)Nc1ccccc1C	-1%	-3%	1%	·	·	i
Cc1cc(O)c(C(C)C)cc1C1(c2cc(C(C)C)c(O)cc2C)OC(=O)c2ccccc21	?	14µM*	13µM*	-28%[9.22 µM]	14%[10 µM]	·
COc1ccc(C)cc1NC(=O)CSc1nc(=O)n(Cc2ccccn2)c2c1CCC2	-16%	-32%	8.9µM*	·	·	i
C[C@H](C(=O)OCO/N=[N+](\[O-])N1CCCC1)c1cccc2ccccc12	·	-20%	?	·	·	·
CCN1CCN(Cc2ccc(NC(=O)c3cc(NC(=O)c4cc(-c5ccc(OC)cc5)n[nH]4)cc(OC)c3)cc2C(F)(F)F)CC1	14µM*	-112%	?	24%[9.22 µM]	-14%[10 µM]	18µM*
CCCNC(=O)c1ccc2c(c1)N=C(CCC)c1ccccc1S2	-37%	-28%	8.9µM*	·	·	?
OC(CN1CCCCC1)c1ccccc1 (stereo unspecified)	·	-40%	-27%	·	·	·
OC[C@@H]1[C@@H](c2ccccc2)C(c2ccc(F)cc2)=NN1c1ccccc1	-10%	-49%	10µM*	·	-211%	·
Cc1ccc(NC(=S)NCC(C)CSc2ccc(Cl)cc2)cc1 (stereo unspecified)	-7%	-6%	1%	25µM*	-167%	i
CC(C)(C)OC(=O)NS(=O)(=O)NOCc1ccccc1	·	-27%	-17%	·	·	·
C[C@]12c3[nH]c4ccc(Cl)cc4c3CCN1C(=O)[C@@H](CC(=O)NCCN1CCOCC1)C[C@@H]2C(=O)N1CCOCC1	9%	-2%	3%	·	·	i
COc1ccc(-c2cc(C(F)(F)F)nc(S(=O)(=O)CCC(=O)N3CCOCC3)n2)cc1	?	7%	-8%	27%[9.22 µM]	-123%	?
COc1nc(Cl)nc(Cl)c1Cl (tested in a mixture with another compound)	·	·	·	·	-6%[10 µM]	·
COc1ccc(-c2nc(Cn3c(SCc4ccc(C)cc4)nc4cccnc43)c(C)o2)cc1OC	·	-32%	10µM*	·	·	·
COc1ccc(/C=N/Nc2snc(SC)c2C#N)cc1OC	42%	2%	27%	-7%	-24%	i
CCCCCCCCSC1=CC(=O)C(OC)=C(OC)C1=O	·	7.1µM*	10µM*	·	·	?
Cn1c(SCc2ccc(Cl)cc2)nnc1-c1ccc(NC(=O)CCc2ccccc2)cc1	·	8%	-2%	·	·	·
COc1ccccc1NC1=C(NC(C)=O)C(=O)c2ccccc2C1=O	-26%	-109%	14µM*	28%	13%[10 µM]	i
CC12CCC=CC1C(c1ccc3ccccc3c1C=Cc1ccccc1)N(Cc1ccccc1)C2=O (stereo unspecified)	·	8%	11%	·	·	·
Cc1nc2c([nH]1)CCN(C(=O)c1ccc(NC(=O)c3ccccc3-c3ccccc3)cc1)c1ccccc1-2	-1%	·	·	·	·	·
CCC1CC=CC2C1C(=O)N(Cc1ccccc1)C2c1ccc2ccccc2c1 (stereo unspecified)	·	-23%	-17%	·	·	·
Cc1ccc(C(C[N+](=O)[O-])Sc2ccc(N)cc2)cc1 (stereo unspecified)	?	13µM*	11µM*	2%[9.22 µM]	-14%[10 µM]	?
SMILES	ATXN2 expr inh	HepG2 tox	TGFb inhibitor	HttQ103 aggreg	HTT ATP protect	S2 tox
OC(c1ccc(F)cc1)c1nc(-c2cncnc2)cs1 (stereo unspecified)	-2%	3.5µM*	0%	·	·	i
Oc1c(CN2CCN(c3ccccc3)CC2)cc(Br)c2cccnc12	4.5µM*	-42%	?	-2%[9.22 µM]	-1%[10 µM]	?
O=C(c1cc(-c2cccs2)nc2ccccc12)N1CCN(S(=O)(=O)c2cccc(F)c2)CC1	0%	-8%	41%	0.63µM*	0%	i
Nc1nc(N)c2c(OCc3ccc(C(F)(F)F)cc3)cccc2n1	·	-58%	?	·	·	·
CCn1cc(C(=O)N2CCN(c3cccc(Cl)c3)CC2)c(=O)c2cc(S(=O)(=O)N3CCC(C)CC3)ccc21	?	-32%	13µM*	·	·	?
CC(C)(C)OC(=O)N[C@@H](Cc1ccccc1)c1nnc(S(=O)(=O)Cc2ccccc2)o1	·	·	·	?	-125%	·
Cc1ccc(-c2cn3c(n2)sc2cc(C(=O)NCCCN4CCCCC4)ccc23)cc1	·	10µM*	-88%	·	·	·
C#CCOCCOCCOCCNc1nc(N2CCN(C(=O)CCCCCCCCCCNC(=O)[C@@H](CCC(=O)O)n3cc(CCCCCN)nn3)CC2)nc(N2CCN(C(=O)CCCCCCCCCCNC(=O)[C@H]([C@@H](C)CC)n3cc(CCCCCN)nn3)CC2)n1	-25%	-66%	?	·	·	?
Cc1ccc2c(c1)-c1c(c(C(=O)N3CCN(c4cc(C)ccc4C)CC3)nn1C)CS2	·	-54%	-23%	·	·	·
Nc1nc(NCc2ccc(Cl)cc2Cl)c2[nH]cnc2n1	·	-29%	30%	·	·	·
Cc1nn(-c2nc3ccccc3[nH]2)c(=O)c2ccccc12	0.4µM*	3.2µM*	-1%	3%	-98%[10 µM]	i
COc1cccc(O)c1CN1CCC(C(=O)Nc2ccc(-c3cccc(C)c3)cc2)CC1	?	13µM*	?	·	·	i
COC(=O)[C@@]1(Cc2ccc(OC)cc2)[C@H]2c3cc(C(=O)N(C)C)n(Cc4c(CO)[nH]cc(C)c4=O)c3C[C@H]2CN1C(=O)c1ccccc1	1%	-1%	3%	·	-21%	i
CC(=O)OCCN(C)c1cc(SC(C)C)c2nonc2c1[N+](=O)[O-]	-26%	2%	2%	?	15%	?
O=C(O)c1ccccc1C(=O)Nc1ccc(-c2ccccc2)cc1	22%	·	·	·	·	·
CC(=O)c1ccc(NS(=O)(=O)c2ccc(CC(C)C)cc2)cc1	-13%	-92%	16µM*	-2%[9.22 µM]	20%	i
COc1ccc2c(c1)CCc1cnc(-n3ncc(C(=O)N(C)CCc4ccccn4)c3C)nc1-2	·	·	·	·	·	i
Cc1nn(-c2ccc3ccccc3c2)c(=O)c2ccccc12	·	-21%	-17%	-17%[9.22 µM]	-22%[10 µM]	i
Cc1cc(NCCCn2ccnc2)n2nc(C)c(-c3ccc(Cl)cc3)c2n1	?	-61%	-4%	?	8%	16µM*
Fc1ccccc1-c1csc(=Nc2cccnc2)n1CC1CCCO1 (stereo unspecified)	-11%	-9%	-8%	3%	9%[10 µM]	i
CCOc1ccccc1-n1c(SCC(=O)Nc2ccc(CC)cc2)nc2n[nH]c(C)c2c1=N	?	10%	?	-11%	-83%	20µM*
CC(=O)N[C@@H](C)c1nc2ccccc2n1CCCN1CCN(c2nc(-c3ccc(C)cc3)cs2)CC1	?	-11%	8.9µM*	·	·	?

High-throughput results deposited in PubChem by National Center for Advancing Translational Sciences (NCATS).
